Assay outcomes (PubChem BioAssay)
Shown are actives, neighbours in structure and some others; about 14% of the full set was active somewhere.
Sm TGR block – qHTS Assay for the Inhibitors of Schistosoma Mansoni Peroxiredoxins; 360,000 tested, 3% active; Schistosoma mansoni thioredoxin glutathione reductase (TGR), Q962Y6; Potency, µM (top dose mostly 114 µM), without a hit: at the top dose activity change, negative = inhibition, actives largely listed as inhibitors; purified TGR, DTNB reduction, TNB absorbance 405 nm; AID 485364, 2010; note: potency is the fitted concentration of half-maximal effect; nearly all actives have a fitted effect of over 60% in size
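Kinetic colorimetric format: TGR-catalysed, NADPH-driven DTNB reduction monitored via TNB absorbance. Enzyme dispensed at 20 nM; compound exposure 15 min at room temperature before reaction start.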
HCMV inh – qHTS Assay for inhibitors of the human cytomegalovirus (HCMV); HFF cells, HCMV-luciferase reporter, 72 h; active compounds read low; activity change, negative = inhibition, % at 57.5 µM; 410,000 tested, 4.5% active; in the data active = activity change below about -60%; inconclusive = no clear call, values can overlap the other calls; inactive = above about -39%
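Screen run at 2 compound doses on HFFs infected with reporter HCMV, MOI 1 PFU/cell. Luciferase activity from cell lysates at 72 h post infection gave inhibition relative to buffer-only and Salinomycin wells.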
Pf growth 48h – Primary qHTS for delayed death inhibitors of the malarial parasite plastid, 48 hour incubation; P. falciparum luciferase growth in erythrocytes, 48 h; 310,000 tested, 5.9% active; Potency, µM (top dose mostly 28.7 µM), for the others: top-dose activity change, negative = inhibition, usual class: inhibitors; note: potency is the fitted concentration of half-maximal effect
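Read-out is firefly luciferase luminescence from an integrated reporter in P. falciparum, so falling signal marks reduced parasite growth. Infected erythrocytes were at 2% hematocrit and 0.1% parasitemia (final) in Albumax-supplemented RPMI 1640.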
Pf growth 96h – Primary qHTS for delayed death inhibitors of the malarial parasite plastid, 96 hour incubation; Potency, µM (doses to about 28.7 µM), without a hit: at the top dose activity change, negative = inhibition, most hits filed as inhibitors; P. falciparum luciferase reporter growth, 96 h; 320,000 tested, 6.9% active; note: potency is the fitted concentration of half-maximal effect
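96 h incubation, 37 C, 5% CO2, of luciferase-reporter P. falciparum-infected RBCs (2% hematocrit, 0.05% parasitemia final) with test compounds; endpoint luminescence.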
FBPA Giardia inh – qHTS Assay for Inhibitors of Fructose-1,6-bisphosphate Aldolase from Giardia Lamblia; A8B2U2; purified Giardia FBPA; Potency, µM (series often up to 59.6 µM), for inactives: at the highest dose activity, negative = inhibition, usual class: inhibitors; 290,000 tested, 0.71% active; AID 2451, 2010; note: potency is the fitted concentration of half-maximal effect; nearly all actives have a fitted effect of over 55% in size
Target sequence (A8B2U2 whole entry, looked up): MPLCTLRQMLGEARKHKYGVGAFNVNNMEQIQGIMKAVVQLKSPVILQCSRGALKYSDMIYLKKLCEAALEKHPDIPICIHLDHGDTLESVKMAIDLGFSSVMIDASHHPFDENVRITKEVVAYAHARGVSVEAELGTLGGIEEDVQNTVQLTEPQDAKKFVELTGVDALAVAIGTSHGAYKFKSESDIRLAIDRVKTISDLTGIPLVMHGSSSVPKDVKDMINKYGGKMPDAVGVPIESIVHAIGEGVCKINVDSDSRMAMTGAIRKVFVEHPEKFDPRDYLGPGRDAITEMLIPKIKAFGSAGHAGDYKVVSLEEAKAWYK
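Giardia FBPA (40 nM reagent) was preincubated 10 min at RT with compound (up to 57.5 uM final), then substrate plus GAPDH/TPI/NAD/arsenate coupling system with diaphorase/resazurin was added; resorufin fluorescence (525/598 nm) was read after 20 min.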
Starred values were filed as active, the others as inactive; [ ] = dose if it differs, or a comment. Unless noted, calls come from the whole dose curve; as a rule, active = well fitted curve in the direction sought with a large enough effect; inconclusive = small, poorly fitted or top-dose-only effect, or another doubt; inactive = no such curve, though single readings can be large; an effect the other way counts as inactive or inconclusive. % is set by controls: 0 for no effect and ±100 for the full control effect.

For O=C(NS(=O)(=O)c1ccccc1)c1ccccc1 the results were Sm TGR block -1%, HCMV inh 38, Pf growth 48h -8% and FBPA Giardia inh 13%.
Screening CCOc1ccc(CNS(=O)(=O)c2cc(-c3cc(C)no3)ccc2OC)cc1OC returned Sm TGR block -3%, HCMV inh 63, Pf growth 48h -5% and Pf growth 96h 32%.
Cc1no[n+]([O-])c1COc1ccccc1/C=N/n1nnnc1N was read as Sm TGR block 1%, HCMV inh -75*, Pf growth 48h -16%, Pf growth 96h inconclusive and FBPA Giardia inh 1%.
`C=C1CCC[C@]2(C)C[C@H]3OC(=O)[C@H](CNCCc4ccccc4OC)C3CC12` (some centres undefined) gave FBPA Giardia inh -2%.
`COc1ccc(N2CCN(C(=O)COC(=O)CNC(=O)c3cccc(OC(F)F)c3)CC2)cc1` gave Sm TGR block -2%, HCMV inh -3, Pf growth 48h 13% and Pf growth 96h -8%.
CC1(C(=O)Nc2ccc(Cl)c(Cl)c2)CCN1C(=O)Cc1cccc2ccccc12 (centres undefined) was read as HCMV inh -7.
`COc1cc2c(CCNC(C)=O)c[nH]c2cc1Cl` gave Sm TGR block -1%, HCMV inh -92*, Pf growth 48h 15%, Pf growth 96h 12% and FBPA Giardia inh 0%.
C#CCOc1c(/C=C\c2nc(O)c([N+](=O)[O-])c(=O)[nH]2)cc(Br)cc1OC was read as Sm TGR block 35µM*, HCMV inh -15, Pf growth 48h 5.2µM*, Pf growth 96h inconclusive and FBPA Giardia inh -8%.
Screening C=CCNC(=O)c1ccc(-c2cccc([N+](=O)[O-])c2)o1 returned Sm TGR block inconclusive, HCMV inh -8, Pf growth 48h 53%, Pf growth 96h -30% and FBPA Giardia inh -8%.
`O=C1NC2=C(CCc3ccccc32)C(c2ccc(Br)cc2)N1` (centres undefined) gave Sm TGR block 50µM*, HCMV inh -20, Pf growth 96h -21% and FBPA Giardia inh inconclusive.
CN=C1S/C(=C\c2ccc(N3CCCC3)c(F)c2)C(=O)N1C was read as Sm TGR block -4%, HCMV inh 35, Pf growth 48h 44%, Pf growth 96h -26%[5.75 µM] and FBPA Giardia inh -3%.
For CCOC(=O)C1=C(N)n2c(s/c(=C\c3ccco3)c2=O)=C(C(=O)OCC)C1c1ccco1 (centres undefined) the results were Sm TGR block -35%, HCMV inh -26, Pf growth 48h inconclusive and FBPA Giardia inh 0%.
`CCOC(=O)c1c(C)n(C)c2ccc(OC)c(NC(=O)CN3CCC(C(=O)OCC)CC3)c12` gave Sm TGR block 6%, HCMV inh -13, Pf growth 48h inconclusive, Pf growth 96h 3.3µM* and FBPA Giardia inh 0%.
`C=CCOc1ccccc1CN(C(=O)CCl)c1ccc2c(c1)OCO2` gave Sm TGR block 8.9µM*, HCMV inh -99*, Pf growth 48h inconclusive, Pf growth 96h 12µM* and FBPA Giardia inh 7%.
For c1ccc(Nc2c(-c3ccco3)nc3ccccn23)cc1 the results were Sm TGR block -33%, HCMV inh 19, Pf growth 48h 4%, Pf growth 96h inconclusive and FBPA Giardia inh -8%.
Screening Clc1ccc(Nc2nccc3[nH]c(-c4ccccc4)nc23)cc1 returned HCMV inh -6.
`CC1C(=O)N2CCCc3cc(NC(=O)COc4ccc(Cl)cc4)cc1c32` (centres undefined) gave Sm TGR block -9%, HCMV inh 3, Pf growth 48h inconclusive and Pf growth 96h 15µM*.
`CCn1c(SCC(=O)N2c3ccccc3CCc3ccccc32)nc2c1c(=O)n(C)c(=O)n2C` gave HCMV inh 21.
`CCOC(=O)CNc1ncc(C(F)(F)F)cc1Cl` gave Sm TGR block 4%, HCMV inh -20, Pf growth 48h 8%, Pf growth 96h 48% and FBPA Giardia inh -1%.
O=C(Cc1ccccc1)N1CCN(Cc2ccccc2Cl)CC1 was read as Sm TGR block 24%, HCMV inh 42, Pf growth 48h 9%[0.00184 µM], Pf growth 96h 4.1µM* and FBPA Giardia inh inconclusive.
CC(Oc1ccccc1F)C(=O)NCC1(N2CCOCC2)CCCCC1 (centres undefined) was read as Sm TGR block -3% and HCMV inh inconclusive.
Screening Cc1cc(C2(c3ccc(O)c(C)c3)C(=O)Nc3ccccc32)ccc1O returned Sm TGR block 3%, HCMV inh -80*, Pf growth 48h -23%, Pf growth 96h 21% and FBPA Giardia inh -5%.
Screening O=C(NCCc1ccc(F)cc1)C(=O)NCC1CCCN1S(=O)(=O)c1cccs1 (centres undefined) returned Sm TGR block -4%, HCMV inh -29, Pf growth 48h 13µM* and Pf growth 96h inconclusive.
Screening COc1cc(CN2CCN(Cc3ccc(SC)cc3)CC2)cc(OC)c1O returned Sm TGR block 10µM*, HCMV inh 9, Pf growth 48h -18%, Pf growth 96h 12% and FBPA Giardia inh inconclusive.
Screening O=C(Nc1ccc(N2CCC(N3CCCCC3)CC2)c(C(=O)O)c1)c1ccccc1 returned Sm TGR block 2% and HCMV inh 13.
Screening COCCn1c(-c2ccc(OC)cc2)cnc1SCC(=O)Nc1cccc2ccccc12 returned Sm TGR block 11%, HCMV inh 39, Pf growth 48h inconclusive, Pf growth 96h 1.7µM* and FBPA Giardia inh 1%.
For O=C(Nc1ccc(NC(=S)NC(=O)C(c2ccccc2)c2ccccc2)cc1)c1ccccc1 the results were HCMV inh -66*.
`COc1ccc(C(=O)OCC(=O)NC23CC4CC(CC(C4)C2)C3)c(OC)c1OC` gave Sm TGR block 10%, HCMV inh 32, Pf growth 48h inconclusive and Pf growth 96h inconclusive.
Screening C/C(=N\NC(=O)c1ccc(NS(=O)(=O)c2cccs2)cc1)c1ccncc1 returned Sm TGR block -1%, HCMV inh 10, Pf growth 48h 31%[5.75 µM], Pf growth 96h 22%[5.75 µM] and FBPA Giardia inh 6%.
`O=C(NCc1ccccc1Cl)c1ccc2c(c1)N(Cc1ccccc1)C(=O)CS2` gave Sm TGR block 8% and HCMV inh -65*.
For CNc1ccc2nc3ccccc3[n+](C)c2c1 the results were Sm TGR block 6.3µM*, HCMV inh -101*, Pf growth 48h 0.17µM*, Pf growth 96h 0.17µM* and FBPA Giardia inh -17%.
`CCOc1ccc(C(=O)C2CCN(CC(=O)Nc3nccs3)CC2)cc1` gave Sm TGR block -2%, HCMV inh 17, Pf growth 48h inconclusive, Pf growth 96h 50% and FBPA Giardia inh inconclusive.
